Laboratory results from PubChem BioAssay (NCI).
This is part of a sample that, as a whole, favours compounds with a hit. Of some 83,000 tested, about 20% had one in any assay.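 Note: values are percent growth. 100 is the growth of untreated cells, values between 100 and 0 indicate rising inhibition; between -100 and 0 indicates cell death.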 The source made the active and inactive calls. How the source made its calls: active means growth percent below 10; inactive means the rest.

What was measured:
Assay in all cases: NCI-60 one-dose screen, 48 h (100 = growth as untreated, 0 = no growth, -100 = all killed)
Conditions in all cases: 10 µM unless noted
DU-145 prostate = test system: DU-145 prostate
K-562 leukemia = test system: K-562 leukemia
MALME-3M melanoma = test system: MALME-3M melanoma
MDA-MB-231 breast = test system: MDA-MB-231 breast
RXF 393 renal = test system: RXF 393 renal
SF-268 CNS = test system: SF-268 CNS
SF-295 CNS = test system: SF-295 CNS
SF-539 CNS = test system: SF-539 CNS
UACC-257 melanoma = test system: UACC-257 melanoma
M14 melanoma = test system: M14 melanoma

Measured: growth

Cc1cc(=O)oc2cc(OCCCOc3ccc(/C=C/C(=O)Nc4ccc(Br)cc4)cc3)ccc12
inactive: DU-145 prostate 67.1% | K-562 leukemia 78.4% | MALME-3M melanoma 40.4% | MDA-MB-231 breast 70.5% | RXF 393 renal 57.8% | SF-268 CNS 67.8% | SF-295 CNS 95.1% | SF-539 CNS 87.9% | UACC-257 melanoma 91.4% | M14 melanoma 84%

Cc1ccc(CSC2=C(Cl)CN(c3ccc(Cl)cc3)C2=O)cc1
inactive: DU-145 prostate 108% | K-562 leukemia 100% | MALME-3M melanoma 96.9% | MDA-MB-231 breast 107% | RXF 393 renal 111% | SF-268 CNS 108% | SF-295 CNS 101% | SF-539 CNS 103% | UACC-257 melanoma 107% | M14 melanoma 107%

COc1cccc2c1[C@H](OC)[C@]13O[C@@]1(C2=O)[C@H](O)[C@H](C)[C@@](O)(C(=O)[C@@H]1O[C@H]1C)[C@@H]3O
active: DU-145 prostate -20.6% | K-562 leukemia -27% | MALME-3M melanoma -56.7% | MDA-MB-231 breast -1.86% | RXF 393 renal -77.3% | SF-268 CNS -24.7% | SF-295 CNS -21.8% | SF-539 CNS -29% | UACC-257 melanoma -28.3% | M14 melanoma -89.7%

C/C(=N\NC(=O)/C=C/CC(=O)O)c1nnn(-c2ccc([N+](=O)[O-])cc2)c1C
inactive: DU-145 prostate 104% | K-562 leukemia 103% | MALME-3M melanoma 97.9% | MDA-MB-231 breast 104% | RXF 393 renal 106% | SF-268 CNS 96.9% | SF-295 CNS 97% | SF-539 CNS 100% | UACC-257 melanoma 105% | M14 melanoma 103%

Clc1cccc(/C=N/Nc2nc(N/N=C/c3cccc(Cl)c3)nc(N3CCOCC3)n2)c1
inactive: DU-145 prostate 42.5% | K-562 leukemia 11.8% | MDA-MB-231 breast 71.3% | RXF 393 renal 17.4% | SF-268 CNS 65.9% | SF-295 CNS 57.7% | SF-539 CNS 43.6% | UACC-257 melanoma 39.1% | M14 melanoma 35.2%
active: MALME-3M melanoma -43.7%

CC(Nc1c(C#N)cnc2ccc(-c3cncc(-c4n[nH]c(=O)o4)c3)cc12)c1ccccc1 (stereo not given)
inactive: K-562 leukemia 28.5% | MDA-MB-231 breast 17.2% | SF-268 CNS 12.2% | UACC-257 melanoma 34.2% | M14 melanoma 18.7%
active: DU-145 prostate 8.39% | MALME-3M melanoma -8.08% | RXF 393 renal -24% | SF-295 CNS -7.24% | SF-539 CNS -12.8%

CC(=C(c1ccc(OCCCN(C)C)cc1)c1ccc(OCCCN(C)C)cc1)c1ccc(Cl)cc1
inactive: DU-145 prostate 98% | MALME-3M melanoma 85.8% | MDA-MB-231 breast 95.4% | RXF 393 renal 80.6% | SF-268 CNS 91.7% | SF-295 CNS 95.2% | SF-539 CNS 81.7% | UACC-257 melanoma 100% | M14 melanoma 92.7%
active: K-562 leukemia -13.5%

O=C(/C=C/c1ccccc1)c1cccc(O)c1
inactive: DU-145 prostate 105% | K-562 leukemia 71.6% | MALME-3M melanoma 104% | MDA-MB-231 breast 105% | RXF 393 renal 92.4% | SF-268 CNS 104% | SF-295 CNS 98.3% | SF-539 CNS 103% | UACC-257 melanoma 101% | M14 melanoma 95.1%

CCN(CC)c1ccc(/C=N/NC(=O)c2ccc(NS(C)(=O)=O)cc2)c(O)c1
inactive: DU-145 prostate 31.3% | K-562 leukemia 14.2% | MDA-MB-231 breast 38.4% | SF-268 CNS 22.7%
active: MALME-3M melanoma 4.46% | RXF 393 renal -9.12% | SF-295 CNS 9.79% | SF-539 CNS 7.08% | UACC-257 melanoma -6.91% | M14 melanoma 0.206%

C/C(=C(/C)C1CC1CCNC1CCC(NC(=O)OC(C)(C)C)CC1)c1ccccc1 (stereo not given)
inactive: DU-145 prostate 84.6% | MALME-3M melanoma 36.6% | MDA-MB-231 breast 72.9% | RXF 393 renal 42.7% | SF-268 CNS 84.7% | SF-295 CNS 77.8% | SF-539 CNS 63.5% | UACC-257 melanoma 55.4% | M14 melanoma 21.3%
active: K-562 leukemia 0.99%

COC(=O)N1CCN(CCNCc2ccc(NC(=O)c3ccc(C)c(C#Cc4cnc5cccnn45)c3)cc2C(F)(F)F)CC1
inactive: DU-145 prostate 44.9% | SF-268 CNS 28.2%
active: K-562 leukemia 5.18% | MALME-3M melanoma -49.1% | MDA-MB-231 breast -9.19% | RXF 393 renal -47.2% | SF-295 CNS -25.1% | SF-539 CNS -15.9% | UACC-257 melanoma -10.6% | M14 melanoma 8.75%

C(=N\Nc1nc(N/N=C/c2ccc3c(c2)OCO3)nc(N2CCCCC2)n1)/c1ccc2c(c1)OCO2
inactive: DU-145 prostate 99.8% | K-562 leukemia 41.1% | MALME-3M melanoma 120% | MDA-MB-231 breast 90.7% | RXF 393 renal 79.7% | SF-268 CNS 100% | SF-295 CNS 77.8% | SF-539 CNS 87.6% | UACC-257 melanoma 108% | M14 melanoma 97.3%

CC1=C(C)C(=O)C(Nc2cccc(C)c2)=C(Br)C1=O
active: K-562 leukemia 2.13%
inactive: DU-145 prostate 104% | MALME-3M melanoma 117% | MDA-MB-231 breast 67.8% | RXF 393 renal 106% | SF-268 CNS 100% | SF-295 CNS 100% | SF-539 CNS 98.2% | UACC-257 melanoma 84.8% | M14 melanoma 104%

Oc1[nH]c2ccc(Cl)cc2c1N=Nc1nc(N=Nc2c(O)[nH]c3ccc(Cl)cc23)nc(N2CCCCC2)n1
inactive: DU-145 prostate 68% | K-562 leukemia 39.3% | MALME-3M melanoma 58.8% | MDA-MB-231 breast 64.5% | RXF 393 renal 86.8% | SF-268 CNS 54.5% | SF-295 CNS 24.3% | SF-539 CNS 79.5% | UACC-257 melanoma 105% | M14 melanoma 81.1%

NS(=O)(=O)c1ccc(CCn2c(-c3ccc(C(=O)O)cc3)nc(-c3ccccc3)c2-c2ccccc2)cc1
inactive: DU-145 prostate 102% | K-562 leukemia 96.8% | MALME-3M melanoma 97.9% | MDA-MB-231 breast 92.6% | RXF 393 renal 104% | SF-268 CNS 93.8% | SF-295 CNS 101% | SF-539 CNS 99.1% | UACC-257 melanoma 105% | M14 melanoma 105%
